# Laboratory results from the supplement of paper PMC9135407.
# “And” between values parts separate entries of the source, which are not always exact repeats. Equal values may be shown once. Where a name gives a salt, the structure may show the parent alone. The whole screen tested about 5,800 compounds, of which about 620 (11%) showed activity. The sample as a whole holds a higher share of actives than the screen did. A number with no mark means an inactive call.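 The calls were made as follows: active = score above a cut-off or among the top three wells of a plate; in these data no inactive exceeds 0.85.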
# Test system: primary human hepatic stellate cells (donor 1)
# Assay: scaled lipid accumulation score (0 = DMSO-like, 1 = nortriptyline-like); higher = stronger HSC inactivation (lipid re-accumulation), active = hit call of the paper
# Conditions: 48 h
# [1] = library stock concentration: 3.33 mM
# [2] = library stock concentration: 10 mM
# [3] = library stock concentration: 1 mM
# [4] = library stock concentration: 80 uM
# [5] = library stock concentration: 400 uM
# [6] = library stock concentration: 2 mM
structure (smiles),measurement,setting,value
"Cn1nc2c3c(cccc31)C(=O)c1ccccc1-2 [JNK Inhibitor, Negative Control]",scaled lipid accumulation score,[1],≤ 0
Cc1ccc2nc(NC(=O)CSc3nc4c(c(=O)n3-c3ccccc3)SCC4)sc2c1,scaled lipid accumulation score,[1],≤ 0
same,scaled lipid accumulation score,[2],0.76
COc1ccc(CNc2nc(N(CCO)CCO)nc3c2ncn3C(C)C)cc1 [Cdk2 Inhibitor III],scaled lipid accumulation score,[1],0.067
CCCCCCCC/C=C\CCCCCCCCCCCCCC(=O)NCCS(=O)(=O)O [N-Nervonoyl Taurine],scaled lipid accumulation score,[3],0.028
CCCCC[C@H](O)/C=C/[C@H]1CC[C@@H](O)[C@@H]1CCCCCCC(=O)O [11-deoxy Prostaglandin F1.beta.],scaled lipid accumulation score,[3],≤ 0
CCCCCCCCCC(=O)CC(=O)N[C@H]1CCOC1=O [N-3-oxo-dodecanoyl-L-Homoserine lactone],scaled lipid accumulation score,[3],0.017
COc1cc2ncc(-c3ccccc3)nc2cc1OC [Tyrphostin AG 1296],scaled lipid accumulation score,[1],≤ -0.009
same,scaled lipid accumulation score,[2],≤ 0
COc1cc2ncc(-c3ccccc3)nc2cc1OC,scaled lipid accumulation score,[1],≤ 0
same,scaled lipid accumulation score,library stock concentration: 18.8 mM,0.096
COc1cc2c(cc1OC)-c1cc3nc4ccccc4nc3n1C(C)(C)C2,scaled lipid accumulation score,[2],0.923 (active)
CN(CCO)CC(O)Cn1cnc2c1c(=O)n(C)c(=O)n2C (stereo not given),scaled lipid accumulation score,[2],≤ 0
CCC1=C[C@@H]2CN(C1)Cc1c([nH]c3ccccc13)[C@@](C(=O)OC)(c1cc3c(cc1OC)N(C)[C@H]1[C@@](O)(C(=O)OC)[C@H](OC(C)=O)[C@]4(CC)C=CCN5CC[C@]31[C@@H]54)C2 [Vinorelbine],scaled lipid accumulation score,library stock concentration: 2.6 mM,0.75
c1([C@]2(C(=O)OC)c3c(c4c(cccc4)[nH]3)CN(CC5C2)CC(CC)=C5)cc6c(N(C)[C@]7([H])[C@]6(CC8)[C@]([H])(N89)[C@@](CC)(C=CC9)[C@@H](OC(=O)C)[C@]7(O)C(=O)OC)cc1OC.C(=O)(O)[C@H](O)[C@@H](O)C(=O)O.C(=O)(O)[C@H](O) (stereo not given in full) [Vinorelbine Tartrate],scaled lipid accumulation score,[1],1.26 (active)
same,scaled lipid accumulation score,[2],0.863 (active)
CCC1=C[C@H]2CN(C1)Cc1c([nH]c3ccccc13)[C@@](C(=O)OC)(c1cc3c(cc1OC)N(C)[C@H]1[C@@](O)(C(=O)OC)[C@H](OC(C)=O)[C@]4(CC)C=CCN5CC[C@]31[C@@H]54)C2.O=C(O)C(O)C(O)C(=O)O,scaled lipid accumulation score,[2],1.52 (active)
COc1ccc2c(c1)c(CC(=O)O)c(C)n2Cc1ccc(Cl)cc1 [1-(4-Chlorobenzyl)-5-methoxy-2-methylindole-3-acetic acid],scaled lipid accumulation score,[2],0.078
Cc1cccc(C#Cc2ccccc2)n1,scaled lipid accumulation score,[1],≤ 0
same,scaled lipid accumulation score,[2],0.052
Nc1ccccc1S(N)(=O)=O [2-Aminobenzenesulfonamide],scaled lipid accumulation score,,≤ 0
Cc1cccc(C#Cc2ccccc2)n1 [6-Methyl-2-(phenylethynyl)pyridine hydrochloride],scaled lipid accumulation score,[2],≤ -0.034
NS(=O)(=O)C#Cc1ccccc1 [Pifithrin->m],scaled lipid accumulation score,[2],1.46 (active)
Cc1cccc(C#Cc2ccccc2)n1 [MPEP hydrochloride],scaled lipid accumulation score,[2],0.053
NS(=O)(=O)C#Cc1ccccc1 [Pifithrin-mu],scaled lipid accumulation score,[2],1.02 (active)
FC(F)(F)c1ccc(/C=C\c2cc(Cl)cc(Cl)c2)cc1,scaled lipid accumulation score,[3],≤ 0
CCCCC/C=C\C/C=C\C/C=C\C/C=C\CCCC(=O)C(F)(F)F [Arachidonyl Trifluoromethyl Ketone],scaled lipid accumulation score,[3],≤ 0
CCCCCCCCCCCC#CC#CC#CC#CC(=O)O [Eicosatetraynoic Acid],scaled lipid accumulation score,[3],≤ 0
COc1cc(OC)c(/C=C/S(=O)(=O)Cc2ccc(OC)c(NCC(=O)O)c2)c(OC)c1,scaled lipid accumulation score,[4],≤ -0.016
same,scaled lipid accumulation score,[5],≤ -0.016
same,scaled lipid accumulation score,[6],0.096
same,scaled lipid accumulation score,[1],0.068
same,scaled lipid accumulation score,[2],0.138 and 0.063
CC(C)NCC(O)COc1ccc(CC(N)=O)cc1 (racemic) [(RS)-Atenolol],scaled lipid accumulation score,[2],0.043
CN1CCC(NC(=O)c2cc(-c3c(O)cc(O)cc3Oc3ccc([N+](=O)[O-])cc3)on2)CC1,scaled lipid accumulation score,[1],0.756
COc1ccc2c(c1)C(=O)N(CCc1ccc(S(=O)(=O)NC(=O)NC3CCCCC3)cc1)C(=O)C2(C)C [Gliquidone],scaled lipid accumulation score,,≤ 0
CN1CCC(NC(=O)C2=CC(=C3C(O)=CC(=O)C=C3Oc3ccc([N+](=O)[O-])cc3)ON2)CC1,scaled lipid accumulation score,[2],0.976 (active)
CCCCCC=CCC=CCC=CCC=CCCCC(=O)OCC(O)CO (stereo not given) [1-Arachidonoyl Glycerol],scaled lipid accumulation score,[3],0.012
CCCCC/C=C\C[C@H](O)/C=C/C=C\C/C=C\CCCC(=O)O,scaled lipid accumulation score,library stock concentration: 100 uM,≤ -0.021
Cc1cc2c(OCC(CNC(C)(C)C)OC(=O)c3ccccc3)cccc2[nH]1 (stereo not given) [Bopindolol malonate],scaled lipid accumulation score,library stock concentration: 5.3 mM,≤ -0.006
COc1cc(/C=C/C(N)=O)cc(OC)c1OC,scaled lipid accumulation score,[2],0.006
COc1cc(/C=C/C(=O)O)ccc1O [Ferulic acid],scaled lipid accumulation score,[2],≤ 0
COc1ccc(/C=C\c2cc(OC)c(OC)c(OC)c2)cc1O [Combrestatin A4],scaled lipid accumulation score,[3],0.237 (active)
COc1cc(/C=C/C(=O)O)ccc1O [Ferulic Acid],scaled lipid accumulation score,[1],≤ 0
same,scaled lipid accumulation score,[2],≤ 0
Nc1[nH]nc2nc3ccccc3nc12,scaled lipid accumulation score,[2],≤ -0.006
CC(C)[C@H](N)C(=O)OCC(CO)OCn1cnc2c(=O)[nH]c(N)nc21 (stereo not given in full) [Valganciclovir HCl],scaled lipid accumulation score,[1],≤ 0
same,scaled lipid accumulation score,[2],0.028
COC(=O)C(Cc1ccc(OCCn2c(=O)sc3cc(C(=O)c4ccccc4)ccc32)cc1)C(=O)OC,scaled lipid accumulation score,[2],≤ 0
CCCCN(CC)c1nc(C)nc2c1c(C)cn2-c1c(C)cc(C)cc1C,scaled lipid accumulation score,[2],0.047
"Cc1ccc(NC(=O)c2ccc(CN3CCN(C)CC3)cc2)cc1Nc1nc(-c2cccnc2)cs1 [Masitinib (AB1010, Masivet) (10 mM)]",scaled lipid accumulation score,[2],0.755
Cc1ccc(NC(=O)c2ccc(CN3CCN(C)CC3)cc2)cc1Nc1nc(-c2cccnc2)cs1 [Masitinib] [listing 1 of 2 here],scaled lipid accumulation score,[2],1.07 (active)
Cc1ccc(-c2csc(NC(=O)c3ccccc3)n2)c(C)c1,scaled lipid accumulation score,[1],≤ -0.009
same,scaled lipid accumulation score,[2],≤ 0
Cc1ccc(NC(=O)c2ccc(CN3CCN(C)CC3)cc2)cc1Nc1nc(-c2cccnc2)cs1 [Masitinib] [listing 2 of 2 here],scaled lipid accumulation score,[4],≤ -0.009
same,scaled lipid accumulation score,[5],0.153
same,scaled lipid accumulation score,[6],0.121
Cc1ccc(NC(=O)c2ccc(CN3CCN(C)CC3)cc2)cc1Nc1nc(-c2cccnc2)cs1 [Masitinib (AB1010)],scaled lipid accumulation score,[1],1.13 (active)
same,scaled lipid accumulation score,[2],0.856 (active)
"Cc1ccc(NC(=O)c2ccc(CN3CCN(C)CC3)cc2)cc1Nc1nc(-c2cccnc2)cs1 [Masitinib (AB1010, Masivet) (2 mM)]",scaled lipid accumulation score,[6],1.37 (active)
Cc1cc(C)c(-c2csc(NC(=O)c3ccccc3)n2)c(C)c1,scaled lipid accumulation score,[1],≤ -0.009
same,scaled lipid accumulation score,[2],0.033
"Cc1ccc(NC(=O)c2ccc(CN3CCN(C)CC3)cc2)cc1Nc1nc(-c2cccnc2)cs1 [Masitinib (AB1010, Masivet) (0.4 mM)]",scaled lipid accumulation score,[5],0.487
CCCCCCCCCCCCCCCC(=O)C1=C(O)[C@@H](CO)OC1=O,scaled lipid accumulation score,library stock concentration: 13.6 mM,≤ -0.012
CC1(C)[C@H]2CC[C@]1(CS(=O)(=O)O)C(=O)C2=Cc1ccc(C=C2C(=O)[C@@]3(CS(=O)(=O)O)CC[C@@H]2C3(C)C)cc1,scaled lipid accumulation score,[2],≤ 0
O=C1NC(=O)/C(=C\c2cccc(C(F)(F)F)c2)S1 [PIM12 kinase inhibitor V],scaled lipid accumulation score,[4],≤ -0.001
same,scaled lipid accumulation score,[5],≤ -0.001
same,scaled lipid accumulation score,[6],≤ -0.001
same,scaled lipid accumulation score,[2],0.011
"CCCCCC(=O)CC[C@@H]1[C@@H](CCCCCCC(=O)O)[C@@H](O)C[C@H]1O [13,14-dihydro-15-keto Prostaglandin F1.alpha.]",scaled lipid accumulation score,[3],≤ 0
O=[N+]([O-])c1cc(Cl)ccc1S(=O)(=O)N1CCN(Cc2ccccc2)CC1,scaled lipid accumulation score,[2],0.048
CN(C)c1cnccn1,scaled lipid accumulation score,[2],≤ 0
CCCCC[C@](C)(O)/C=C/[C@H]1[C@H](O)CC(=O)[C@@H]1C/C=C\CCCC(=O)O [15(S)-15-methyl Prostaglandin E2],scaled lipid accumulation score,[3],≤ 0
N#Cc1ccc2[nH]c(O)c(-c3ccc(CN4CCOCC4)cn3)c2c1,scaled lipid accumulation score,[1],0.477
same,scaled lipid accumulation score,[2],0.769
CCc1cc2c(cc1N1CCC(N3CCOCC3)CC1)C(C)(C)c1[nH]c3cc(C#N)ccc3c1C2=O [listing 1 of 2 here],scaled lipid accumulation score,[4],≤ -0.016
same,scaled lipid accumulation score,[5],≤ -0.016
same,scaled lipid accumulation score,[6],0.126
CCc1cc2c(cc1N1CCC(N3CCOCC3)CC1)C(C)(C)c1[nH]c3cc(C#N)ccc3c1C2=O [listing 2 of 2 here],scaled lipid accumulation score,[2],1.17 (active)
CC#CCOC(=O)C1=CCCN(C)C1 [Arecaidine but-2-ynyl ester tosylate],scaled lipid accumulation score,[2],≤ 0
CCOC(=O)[C@H](CCc1ccccc1)N[C@@H](C)C(=O)N1Cc2cc(OC)c(OC)cc2C[C@H]1C(=O)O [Moexipril HCl],scaled lipid accumulation score,[1],≤ 0
same,scaled lipid accumulation score,[2],≤ 0
CCOC(=O)[C@H](CCc1ccccc1)N[C@@H](C)C(=O)N1Cc2cc(OC)c(OC)cc2C[C@H]1C(=O)O [Moexipril hydrochloride],scaled lipid accumulation score,[2],0.011
CO[C@H]1C[C@H](O[C@H]2[C@H](C)[C@@H](O[C@@H]3O[C@H](C)C[C@H](N(C)C)[C@H]3O)[C@@H](C)C[C@@]3(CO3)C(=O)[C@H](C)[C@@H](O)[C@@H](C)[C@@H](C)OC(=O)[C@@H]2C)O[C@@H](C)[C@@H]1O [Oleandomycin phosphate],scaled lipid accumulation score,,≤ 0
same,scaled lipid accumulation score,[2],≤ 0
